Source: PubChem BioAssay (National Center for Advancing Translational Sciences (NCATS))
Most compounds without a hit are left out; they make up all but 17% or so of the library.
TGFb inhibitor: blocks TGF-b signaling | HepG2 CAGA-GFP TGF-b/SMAD3 reporter, GFP fluorescence, 18 h; TGF-beta stimulated, 500 pg/mL final | Potency, µM (series often up to 46.1 µM), inactives show at the top dose activity, negative = inhibition, actives largely listed as inhibitors | 1.2% of 410,000 active | AID 588855; note: % is set by controls: 0 for no effect and ±100 for the full control effect; nearly all actives have a fitted effect of over 65% in size
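Per well, imaged GFP fluorescence of HEPG2 CAGA-GFP cells gives the signal; cells get compound, then TGF-beta (500 pg/mL final), 18 h at 37 degrees C; %Activity versus -TGF-beta and +DMSO controls.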
DT40 TDP1 CPT: DT40-hTDP1 cell growth loss with CPT; chicken DT40 Tdp1-/-;hTDP1 cells + 20 nM CPT, ATP luminescence, 48 h; 12% of 420,000 active; Potency, µM (highest dose often 46.2 µM), without a hit: at the top dose activity change, negative = growth inhibition, most hits filed as inhibitors; note: % is set by controls: 0 for no effect and ±100 for the full control effect; nearly all actives have a fitted effect of over 55% in size
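Cell growth measured by CellTiter-Glo luminescence after a minimum 48 h, 37 C compound exposure with 20 nM CPT in Tdp1-knockout DT40 cells stably expressing hTDP1, seeded 400/well; qHTS titration format.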
HT1080 IDH1KD tx: toxicity to HT-1080 IDH1 knockdown cells (counter line); HT-1080 IDH1 knockdown viability, ATP luminescence, 48 h; Potency, µM (series often up to 46.1 µM), inactives show at the highest dose activity, negative = toxicity, most hits filed as cytotoxic; 2% of 360,000 active; AID 686971;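 note: 0% = DMSO wells and -100% = cell-free medium wells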
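Cytotoxicity counter-line: IDH1KD HT-1080, 48 h, CellTiter-Glo. Curves classed by r2, magnitude and activity.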
HT1080NT lethal: kills 2HG-producing HT-1080-NT fibrosarcoma cells. HT-1080-NT fibrosarcoma viability, CellTiter-Glo ATP luminescence, 48 h. 1.6% of 360,000 active. Potency, µM (doses to about 46.1 µM), inactives show at the highest dose activity, negative = less viability, actives largely listed as cytotoxic;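 note: NT is the 2HG producing partner of a matched IDH1 knockdown line; 0% = DMSO-treated cells and -100% = media-only wells without cells; nearly all actives have a fitted effect of over 55% in size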
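750 cells/well, RPMI + 5% FBS; 2 h settle, compound pin-transfer, 48 h at 37 degrees C. CellTiter-Glo 10 min RT, luminescence. Normalized to DMSO and media-only wells.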
DT40 TDP1 no CPT: qHTS for Inhibitors of human tyrosyl-DNA phosphodiesterase 1 (TDP1): qHTS in cells in absence of CPT; DT40 Tdp1-/- hTDP1 cells, no CPT, ATP luminescence, 48 h; Potency, µM (top dose mostly 46.2 µM), without a hit: at the highest dose activity change, negative = growth inhibition, most hits filed as inhibitors; 15% of 420,000 active; note: % is set by controls: 0 for no effect and ±100 for the full control effect; nearly all actives have a fitted effect of over 55% in size
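Growth of hTDP1-complemented DT40 Tdp1-knockout cells is measured by ATP luminescence after at least 48 hr compound exposure at 37 °C, with DMSO substituting for the 20 nM CPT used in the parallel screen.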
HepG2 tox: HepG2 cytotoxicity, counter-screen for TGF-b inhibitors | HepG2 CAGA-GFP viability, ATP luminescence, 18 h | Potency, µM (doses to about 46.1 µM), without a hit: top-dose activity change, negative = cytotoxicity, actives largely listed as cytotoxic | 0.76% of 410,000 active | AID 588856
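CellTiter-Glo luminescence gave cytotoxicity after 18 hours at 37 degrees C. The cells were HepG2 CAGA-GFP in 1% FBS DMEM, stimulated with 500 pg/mL TGF-beta after compound addition. %Activity was normalised to no-cell wells (complete cell-killing) and DMSO (no toxicity), and curves were fitted and classified.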
* = called active by the depositor; [ ] = another dose, or the depositor's remark. Calls come from the whole dose curve; as a rule, active = well fitted curve in the direction sought with a large enough effect; inconclusive = small, poorly fitted or top-dose-only effect, or another doubt; inactive = no such curve, though single readings can be large; an effect the other way counts as inactive or inconclusive. Potency is the fitted concentration of half-maximal effect.

What do the screens show for `COc1cccc(CNCCc2c[nH]c3ccccc23)c1OCc1ccc(F)cc1`?
TGFb inhibitor: inconclusive; DT40 TDP1 CPT: 18µM*; HT1080 IDH1KD tx: inconclusive; HT1080NT lethal: 21µM*; DT40 TDP1 no CPT: 15µM*; HepG2 tox: 13µM*

Results for CC(C)C[C@H](N)c1nnc(S(=O)(=O)Cc2ccc(F)cc2)o1 ?
TGFb inhibitor: inconclusive; DT40 TDP1 CPT: 1.3µM*; HT1080 IDH1KD tx: inconclusive; HT1080NT lethal: inconclusive; DT40 TDP1 no CPT: 2.1µM*; HepG2 tox: -101%

Results for O=C(Nc1cccc(S(=O)(=O)Nc2ccc(Cl)cc2)c1)c1ccc[n+]([O-])c1 ?
TGFb inhibitor: 3%; DT40 TDP1 CPT: -4%; HT1080 IDH1KD tx: -3%; HT1080NT lethal: -4%; DT40 TDP1 no CPT: -14%; HepG2 tox: -25%

What do the screens show for `Cc1ccc(S(=O)(=O)N2CCC3(CC2)OCCN3S(=O)(=O)c2c(C)cc(C)cc2C)cc1`?
TGFb inhibitor: 8%; DT40 TDP1 CPT: 26µM*; HT1080 IDH1KD tx: -1%; HT1080NT lethal: 11%; DT40 TDP1 no CPT: 16µM*; HepG2 tox: -18%

Results for O=C(c1ccco1)N1CCN(CCCCOc2cccc3ccccc23)CC1 ?
TGFb inhibitor: inconclusive; DT40 TDP1 CPT: 18µM*; HT1080 IDH1KD tx: -10%; HT1080NT lethal: -7%; DT40 TDP1 no CPT: inconclusive; HepG2 tox: 7.9µM*

What do the screens show for `O=C(O)c1ccc(-n2c(/C=C/c3ccccc3)nc3ccccc3c2=O)cc1`?
TGFb inhibitor: -3%; DT40 TDP1 CPT: inconclusive; HT1080 IDH1KD tx: 3%; HT1080NT lethal: -1%; DT40 TDP1 no CPT: -3%; HepG2 tox: 14%

What do the screens show for `CCc1ccc(Nc2n[n+](-c3ccccc3)c(-c3cc(OC)c(OC)cc3Br)s2)cc1`?
TGFb inhibitor: -20%; DT40 TDP1 CPT: 16µM*; HT1080 IDH1KD tx: -7%; HT1080NT lethal: -16%; DT40 TDP1 no CPT: inconclusive; HepG2 tox: -11%

What do the screens show for `CCCSCCCNC(=O)c1ccc(C)c(NC(=O)C2=C(C)OCCS2)c1`?
TGFb inhibitor: inconclusive; DT40 TDP1 CPT: inconclusive; HT1080 IDH1KD tx: 0%; HT1080NT lethal: 9%; DT40 TDP1 no CPT: inconclusive; HepG2 tox: -6%

How did COc1ccccc1Cc1c(-c2ccc(C)cc2)nc2ccc(Cl)cn12 do in these assays?
TGFb inhibitor: -47%; DT40 TDP1 CPT: inconclusive; HT1080 IDH1KD tx: -18%; HT1080NT lethal: -20%; DT40 TDP1 no CPT: 0.46µM*; HepG2 tox: 0%

What do the screens show for `CCOc1cccc2sc(N(Cc3cccnc3)C(=O)C3CCCCC3)nc12`?
TGFb inhibitor: inconclusive; DT40 TDP1 CPT: inconclusive; DT40 TDP1 no CPT: inconclusive; HepG2 tox: -21%

Results for COc1ccc(C(=O)c2sc(Nc3ccccc3)nc2N)cc1 ?
TGFb inhibitor: 11µM*; DT40 TDP1 CPT: inconclusive; HT1080 IDH1KD tx: -18%; HT1080NT lethal: -16%; DT40 TDP1 no CPT: inconclusive; HepG2 tox: -54%

What do the screens show for `COC(CNC(=O)CCc1c(C)nc2c(-c3ccc(F)cc3)c(C)nn2c1C)OC`?
TGFb inhibitor: 2%; DT40 TDP1 CPT: -11%; HT1080 IDH1KD tx: -9%; HT1080NT lethal: -18%; DT40 TDP1 no CPT: inconclusive; HepG2 tox: -40%

What do the screens show for `CC1(c2nnnn2Cc2ccccc2)CCC(=O)N1Cc1cccc(C(F)(F)F)c1` (stereo not drawn)?
DT40 TDP1 CPT: -2%; HT1080 IDH1KD tx: 12%; HT1080NT lethal: 8%; DT40 TDP1 no CPT: -22%

How did COc1ccc(C=NN=C2c3ccccc3-c3ccccc32)cc1O do in these assays?
TGFb inhibitor: inconclusive; DT40 TDP1 CPT: inconclusive; HT1080 IDH1KD tx: inconclusive; HT1080NT lethal: 0%; DT40 TDP1 no CPT: inconclusive; HepG2 tox: -30%

Results for CCN(CC)S(=O)(=O)c1cc(NC(=O)CCNC(=O)c2ccco2)ccc1C ?
TGFb inhibitor: 12%; DT40 TDP1 CPT: inconclusive; HT1080 IDH1KD tx: 5%; HT1080NT lethal: 1%; DT40 TDP1 no CPT: inconclusive; HepG2 tox: -6%

Results for COc1cc(-c2cc3nc(NCc4ccco4)ccn3n2)cc(OC)c1OC ?
TGFb inhibitor: 18%; DT40 TDP1 CPT: 21µM*; HT1080 IDH1KD tx: inconclusive; HT1080NT lethal: inconclusive; DT40 TDP1 no CPT: 12µM*; HepG2 tox: -5%

Results for COc1ccc(S(=O)(=O)c2c(Nc3cccc(C)c3C)sc(C(=O)c3ccccc3)c2N)cc1 ?
TGFb inhibitor: 19%; DT40 TDP1 CPT: 2.9µM*; DT40 TDP1 no CPT: 3.3µM*; HepG2 tox: -1%

What do the screens show for `O=C(NCc1cccc(Cl)c1)C1Cc2c(-c3ccc(Cl)cc3)ccnc2O1` (stereo not drawn)?
TGFb inhibitor: -7%; DT40 TDP1 CPT: inconclusive; HT1080 IDH1KD tx: -10%; HT1080NT lethal: 0%; DT40 TDP1 no CPT: inconclusive; HepG2 tox: -29%

What do the screens show for `CC1CCCN(S(=O)(=O)c2cccc(C(=O)NCCCN3CCCC3=O)c2)C1` (stereo not drawn)?
TGFb inhibitor: -7%; DT40 TDP1 CPT: -7%; HT1080 IDH1KD tx: 4%; HT1080NT lethal: 10%; DT40 TDP1 no CPT: -6%; HepG2 tox: -21%

Results for COc1ccccc1Nc1nc2ccc(C)cc2n2cnnc12 ?
TGFb inhibitor: 6%; DT40 TDP1 CPT: inconclusive; HT1080 IDH1KD tx: 5%; HT1080NT lethal: -2%; DT40 TDP1 no CPT: 18µM*; HepG2 tox: -4%

Results for Cc1coc2c1C(=O)C(=O)c1c-2ccc2c(C)cccc12 ?
TGFb inhibitor: -13%; DT40 TDP1 CPT: 2.9µM*; HT1080 IDH1KD tx: -14%; HT1080NT lethal: -11%; DT40 TDP1 no CPT: 4.6µM*; HepG2 tox: -18%

What do the screens show for `Cc1oc2c(c1C(=O)Nc1cccc(Br)c1)C1=NCCN1C=N2`?
TGFb inhibitor: 3%; DT40 TDP1 CPT: -6%; DT40 TDP1 no CPT: -8%; HepG2 tox: -21%

Results for COc1ccc(Cn2c(SCC(=O)N3CCN(c4ccc(F)cc4)CC3)nc3ccccc32)cc1 ?
TGFb inhibitor: -16%; DT40 TDP1 CPT: 21µM*; DT40 TDP1 no CPT: 21µM*; HepG2 tox: -2%
